Here are results for nine compounds from PubChem BioAssay (NCATS).

The structures appear in SMILES notation. “And” between values parts separate entries of the source, which are not always exact repeats. Identical values can stand only once. Results filed as inconclusive are left out. The source holds several records for some structures; these can differ, active in one and inactive in another. The source made the active and inactive calls. Unless noted, calls follow the shape of the dose curve; as a rule, active = well fitted curve in either direction with a large enough effect (not every such curve was filed as active); inconclusive = small, poorly fitted or top-dose-only effect, or another doubt; inactive = flat fitted curve, though single readings scatter. Bounds are passed on as bounds.

The target of test [1] is Cytochrome P450 1A2 (Homo sapiens) (UniProt P05177). The experiment in a line: p450-cyp1a2 (AID 410; calls by dose curve; also: potency is read from the fitted curve at half-maximal effect;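 as to activity change, negative = inhibition: -100% = full effect of reference inhibitor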). The essentials:
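O-Demethylation of luciferin 6' methyl ether by human CYP1A2 is monitored as luciferase luminescence. Substrate sits at Km (100uM); enzyme is 20nM. Values are scaled to 57 uM furafylline as maximal inhibition.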

Test [2] in a line: Cell Viability - BJ (AID 421; calls by dose curve;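 also: potency is read from the fitted curve at half-maximal effect; cells exposed to compound for 40 hours at 37 °C before readout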). Particulars: BJ fibroblast viability, qHTS. The essentials:
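Quantitative HTS: ATP depletion in BJ cells after 40 hr compound exposure in complete culture medium, detected with CellTiter-Glo; AC50 from standard Hill fits.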
Background: Quantitative high-throughput screening tests each substance at several concentrations.

The nature of test [3]: Cell Viability - Jurkat (AID 426;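 active = dose-dependent loss of cell ATP signal giving a full or clear fitted curve, ranked by lower potency value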; also: potency is read from the fitted curve at half-maximal effect). Particulars: qHTS. The method in brief:
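Cells of the human T-cell leukemia line Jurkat (E6-1) are seeded at 5000 per well, treated with compound across a concentration range for 40 hours at 37 °C, then lysed with CellTiter-Glo; luminescence reports ATP.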

Test [4] in a line: Cell Viability - Hek293 (AID 427;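 active = compounds whose dose-response curve shows a full or clear partial loss of cell viability, called from curve shape rather than a numeric limit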;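 also: potency is read from the fitted curve at half-maximal effect; cells exposed to compound for 40 hours at 37 °C before reading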). Particulars: qHTS. The method in brief: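 AC50 values derive from Hill-modelled concentration-response of ATP-based luminescence, normalized between DMSO-only and 100 uM tamoxifen controls. Cells were exposed in complete culture medium for 40 hr at 37 °C before detection.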
The nature of test [5]: Cell Viability - HepG2 (AID 433; calls by dose curve;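 also: potency is read from the fitted curve at half-maximal effect; potency for ATP loss meaning cytotoxicity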). Particulars: qHTS. The essentials:
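In this qHTS format, a 40 h, 37 °C compound incubation of HepG2 cells in complete medium precedes a 20 min CellTiter-Glo step at room temperature. Tamoxifen and doxorubicin serve as positive controls; Hill-equation fits yield AC50.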

Test [6] can be described thus: Cell Viability - MRC5 (AID 434; calls by dose curve;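 also: potency is read from the fitted curve at half-maximal effect; potency reflects cytotoxicity seen as loss of intracellular ATP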). Particulars: MRC5 lung fibroblast viability, qHTS. The essentials:
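Decrease in intracellular ATP, quantified by luciferase light output, reflects compound toxicity toward MRC5 cells exposed for 40 hr in complete culture medium. Concentration-response curves, scaled between DMSO and 100 uM tamoxifen, gave AC50 values.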

Test [7] in a line: Cell Viability - SK-N-SH (AID 435; calls by dose curve;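 also: potency is read from the fitted curve at half-maximal effect; compound exposure lasted 40 h at 37 °C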). Particulars: SK-N-SH neuroblastoma cell viability qHTS. The essentials: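 Human neuroblastoma line, 40 h exposure at 37 °C, ATP quantified via luciferase luminescence; DMSO and 100 uM tamoxifen define 0 and 100% inhibition for AC50 fitting.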
Test [8] can be described thus: NFAT Signaling Pathway (AID 444).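 Also: carbachol stimulus at about its EC50 of 1 µM final; % is scaled to controls: 0 for no effect and ±100 for the full control effect.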 Particulars: Jurkat NFAT-bla M1, carbachol, beta-lactamase ratio, 5 h. The essentials:
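Jurkat cells carrying an NFAT-driven β-lactamase reporter and co-transfected muscarinic M1 receptor were treated with compound plus carbachol (1 uM final, an EC50 level) for 5 h at 37 °C. CCF4 loading followed for 1 h at RT; 460/530 nm ratio gave %activity.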

Test [9] in a line: Stat Signaling Pathway (AID 446).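 Also: ME-180 cervical cancer cells given 40 pM IL-6 alongside compound; SIE-controlled beta-lactamase reporter measured as 460/530 nm FRET emission ratio; % is scaled to controls: 0 for no effect and ±100 for the full control effect.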 The essentials: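 Overnight-plated ME-180 cells bearing a STAT Inducible Element beta-lactamase reporter; 5 h co-exposure to compound and 40 pM IL-6; values normalized to 300 pM IL-6 and 125 nM JAK inhibitor controls.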
The target in test [10] is Mitogen-activated protein kinase 10 (Mus musculus) (UniProt Q61831). Briefly: JNK3 AlphaScreen Assay (AID 530).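 Also: kinase came from lysate of stimulated human HepG2 cells.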 Also: potency is read from the fitted curve at half-maximal effect.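 As to activity change, negative = inhibition: signal reports phosphorylation of biotinylated GST-cJun 1-79 at Ser73 with 10 µM ATP; % is scaled to controls: 0 for no effect and ±100 for the full control effect.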 The essentials:
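Phosphorylation of biotinylated GST-cJun(1-79) at Ser73 is measured by AlphaScreen proximity luminescence. Enzyme is JNK3 in HepG2 lysates activated with interleukin-1beta and tumor necrosis factor alpha; ATP is 10 uM final.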
A general note: Alpha assays give light when donor and acceptor beads are brought close together.

Test [11] is described as follows: Cell Viability - N2a (AID 540; active = well fitted curve in the direction sought with a large enough effect; an effect the other way counts as inactive or inconclusive;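 also: plate controls were DMSO alone for no effect and tamoxifen control for full effect; nearly all actives have a fitted effect of over 45% in size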). The essentials:
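Cytotoxicity was scored as loss of cellular ATP in N2a cells, a mouse neuroblastoma line. Compounds are applied in a qHTS concentration series for 40 hr at 37 °C.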

A short description of test [12]: Cell Viability - NIH 3T3 (AID 541; active = well fitted curve in the direction sought with a large enough effect; an effect the other way counts as inactive or inconclusive;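 also: plate controls were DMSO alone for no effect and tamoxifen positive control for full effect; nearly all actives have a fitted effect of over 25% in size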). Particulars: NIH 3T3 cell viability, qHTS; activity change, negative = cytotoxicity: at 92.2 µM (top of the series). The essentials: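 Cells seeded at 1000/well, rested 5 hr at 37 °C, then dosed and incubated 40 hr at 37 °C. CellTiter-Glo added, 20 min room temperature, luminescence read. AC50 by Hill fit.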
Test [13] in a line: Cell Viability - HUV-EC-C (AID 542; active = well fitted curve in the direction sought with a large enough effect; an effect the other way counts as inactive or inconclusive; also: % is scaled to controls: 0 for no effect and ±100 for the full control effect; nearly all actives have a fitted effect of over 35% in size). The essentials: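 Cells were seeded at 1000 per well and incubated 5 hr at 37 °C before compound addition. After 40 hr at 37 °C, CellTiter-Glo reagent was added for 20 min and luminescence read. AC50 values came from Hill-equation modelling.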
Test [14] in a line: Cell Viability - H-4-II-E (AID 543; active = well fitted curve in the direction sought with a large enough effect; an effect the other way counts as inactive or inconclusive; also: % is scaled to controls: 0 for no effect and ±100 for the full control effect; nearly all actives have a fitted effect of over 35% in size). The method in brief: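 Cells seeded at 1500 per well and rested 5 hr; compounds added; 40 hr incubation at 37 °C; CellTiter-Glo added, 20 min at room temperature; luminescence read. Hill-equation fits gave AC50.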
The nature of test [15]: Cell Viability - SH-SY5Y (AID 544; active = well fitted curve in the direction sought with a large enough effect; an effect the other way counts as inactive or inconclusive;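 also: 0% = DMSO alone and -100% = 100 µM tamoxifen; nearly all actives have a fitted effect of over 55% in size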). The method in brief: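 Cells were plated at 1500 per well and allowed 5 hr at 37 °C. Compounds were added across a concentration range and incubated 40 hr at 37 °C. CellTiter-Glo was added for 20 min at room temperature before luminescence reading.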
A short description of test [16]: Cell Viability - Mesenchymal (AID 546; active = well fitted curve in the direction sought with a large enough effect; an effect the other way counts as inactive or inconclusive;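 also: cells exposed to compound for 40 hours before reading; 0% = DMSO only and -100% = 100 µM tamoxifen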). Particulars: mesenchymal cells viability, qHTS; activity change, negative = cytotoxicity: at 91.7 µM (top of the series). The essentials: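 In this qHTS cytotoxicity format, glomerulus-derived human mesenchymal kidney cells received compound for 40 hr, then luciferase-based ATP quantitation. Concentration-response data were fitted with the Hill equation.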

Test [17] in a line: AP1 Signaling Pathway (AID 357). Also: % is scaled to controls: 0 for no effect and ±100 for the full control effect. Particulars: ME-180 (cervical carcinoma) AP-1-bla reporter, EGF-induced, beta-lactamase ratio, 5 h. The method in brief: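 Read-out was the 460nm/530nm emission ratio (excitation 405nm) after CCF4 loading for 2.5 hours at room temperature. Cells carried an AP-1-driven beta-lactamase reporter, were stimulated with EC50 EGF plus compound for 5 hours, and AC50 values came from titrations.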

For test [18], the target named is Glucocorticoid receptor (Homo sapiens) (UniProt P04150). The experiment in a line: GR-GFP Redistribution (AID 450;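 active = compounds whose dose series gives a full or clear partial fitted curve of increased nuclear translocation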; also: potency is read from the fitted curve at half-maximal effect). Particulars: U2OS GR-GFP nuclear translocation, laser cytometry, 2 h.
Chain of Glucocorticoid receptor (Homo sapiens) (P04150 whole entry, looked up, the tested form may be a part): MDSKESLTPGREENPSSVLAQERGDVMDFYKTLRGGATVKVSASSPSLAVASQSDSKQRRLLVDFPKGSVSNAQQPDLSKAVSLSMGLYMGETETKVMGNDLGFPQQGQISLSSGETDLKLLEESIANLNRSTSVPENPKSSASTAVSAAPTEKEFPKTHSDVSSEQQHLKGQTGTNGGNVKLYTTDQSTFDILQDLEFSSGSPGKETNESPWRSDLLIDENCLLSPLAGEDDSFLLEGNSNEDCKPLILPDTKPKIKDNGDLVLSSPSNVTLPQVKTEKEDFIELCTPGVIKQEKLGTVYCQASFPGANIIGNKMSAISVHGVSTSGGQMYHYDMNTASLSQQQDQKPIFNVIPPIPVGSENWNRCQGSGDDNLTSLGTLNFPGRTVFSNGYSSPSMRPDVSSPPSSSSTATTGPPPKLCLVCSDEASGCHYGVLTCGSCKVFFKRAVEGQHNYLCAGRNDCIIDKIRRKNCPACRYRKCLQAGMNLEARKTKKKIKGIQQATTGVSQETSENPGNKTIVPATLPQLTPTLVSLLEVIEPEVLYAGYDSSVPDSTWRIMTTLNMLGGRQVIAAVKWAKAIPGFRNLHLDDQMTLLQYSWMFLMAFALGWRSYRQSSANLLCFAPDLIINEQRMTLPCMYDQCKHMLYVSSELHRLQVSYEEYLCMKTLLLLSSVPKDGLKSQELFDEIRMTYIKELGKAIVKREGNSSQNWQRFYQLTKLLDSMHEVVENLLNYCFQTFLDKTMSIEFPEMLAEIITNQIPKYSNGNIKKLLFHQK
The target is the same in test [19]. Briefly: GR-EFC Redistribution (AID 451; calls by dose curve; also: potency is read from the fitted curve at half-maximal effect). Particulars: CHO-K1 GR-EFC translocation, beta-gal luminescence, 2 h. The method in brief: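 CHO-K1 cells stably expressing nuclear-localized β-gal enzyme acceptor and GR fused C-terminally to the enzyme donor fragment; ligand-driven nuclear translocation restores β-gal by complementation. Compounds titrated up to 46 uM final, 2 h at 37 °C; luminescence read.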

Chain of Cytochrome P450 1A2 (Homo sapiens) (P05177 whole entry, looked up): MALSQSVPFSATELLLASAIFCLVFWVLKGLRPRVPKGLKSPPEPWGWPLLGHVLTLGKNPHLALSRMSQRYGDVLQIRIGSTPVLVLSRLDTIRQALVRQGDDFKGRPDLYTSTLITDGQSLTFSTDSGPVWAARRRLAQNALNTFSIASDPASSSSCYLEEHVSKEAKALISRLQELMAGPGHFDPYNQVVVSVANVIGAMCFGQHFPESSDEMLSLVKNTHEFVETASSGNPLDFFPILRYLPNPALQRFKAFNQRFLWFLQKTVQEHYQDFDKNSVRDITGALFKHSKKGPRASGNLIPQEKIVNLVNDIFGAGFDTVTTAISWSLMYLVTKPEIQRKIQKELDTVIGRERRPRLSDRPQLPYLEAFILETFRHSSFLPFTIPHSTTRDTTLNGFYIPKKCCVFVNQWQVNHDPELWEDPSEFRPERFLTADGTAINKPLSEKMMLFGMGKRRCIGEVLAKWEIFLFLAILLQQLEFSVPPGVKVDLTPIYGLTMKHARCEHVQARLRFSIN

As to `CN=C(NC#N)NCCSCc1nc[nH]c1C`, the Potency result in test [1], in [10], in test [13], in test [14], in [15] and in [16] was “inactive” throughout. The Potency in test [2], in test [3], in test [4], in test [5], in test [6] and in [7] was > 92 µM (inactive) in each case. In addition, in test [8] (at 38 µM (top of the series)), the activity change, negative = inhibition was 6.95% (inactive). In addition, the compound was classed as inactive in test [9] and in test [11]. Further, the activity change, negative = cytotoxicity in [12] is -4.92% (inactive).

On to `C=CCc1ccccc1OCC(O)CNC(C)C` (centres undefined), for which the results for the activity change, negative = inhibition in [17] (at 17.2 µM (top of the series)) and in test [8] (at 17.2 µM (top of the series)) were 12.6% (inactive) and 5.58% (inactive), respectively. In addition, the result in test [9] was inactive.

Turning to `O=C(CCCN1CCC(O)(c2cccc(C(F)(F)F)c2)CC1)c1ccc(F)cc1`, the activity change, negative = inhibition in test [17] (at 38 µM (top of the series)) is 14.4% (inactive); in test [8] (at 38 µM (top of the series)), -2.13% (inactive). In addition, the Potency entry in [1] and in [10] was “inactive” each time. The call in test [9] was inactive. For the same compound, the Potency in test [18] and in test [19] was > 46 µM (inactive) throughout.

For `C#CCN(C)CCCOc1ccc(Cl)cc1Cl`, the Potency in test [1] was 631 nM (active) and 158 nM (active); in test [18], > 46 µM (inactive) and > 20.6 µM (inactive); in test [19], > 46 µM (inactive) and > 20.6 µM (inactive). In addition, the activity change, negative = inhibition is -4.25% (inactive) in test [8] (at 17.2 µM (top of the series)) and -1.82% (inactive) in test [8] (at 38 µM (top of the series)). The call in test [9] was inactive. Moreover, in test [10], the Potency entry was “inactive”.

As for `COc1cc2c(cc1OC)-c1cc(=Nc3c(C)cc(C)cc3C)n(C)c(=O)n1CC2`, the activity change, negative = inhibition in test [17] (at 38 µM (top of the series)) is -25.7% (inactive); in test [8] (at 38 µM (top of the series)) it was -16.6% (inactive). For the same compound, the Potency entry in [1] and in [10] was “inactive” throughout. Besides, the Potency in [18] and in test [19] was > 46 µM (inactive) each time.

Take `c1ccc2c(c1)CCCC2C1=NCCN1` (centres undefined): the activity change, negative = inhibition in test [17] (at 17.2 µM (top of the series)) was 6.93% (inactive). The result in test [9] was inactive.

On to `CC1=NS(=O)(=O)c2cc(Cl)ccc2N1`, for which the Potency in [1] was 7.94 µM (active) and 3.16 µM (active) and 2 µM (active); in test [18], > 46 µM (inactive) and > 20.6 µM (inactive); in test [19], > 46 µM (inactive) and > 20.6 µM (inactive). The activity change, negative = inhibition in test [8] (at 17.2 µM (top of the series)) was -1.94% (inactive) and 7.03% (inactive); in test [8] (at 38 µM (top of the series)), 2.63% (inactive). The outcome in test [9] was inactive. Moreover, the Potency result in test [10] was “inactive”.

As for `Cc1ccc(=O)n(-c2ccccc2)c1`, the activity change, negative = inhibition in test [17] (at 38 µM (top of the series)) was -0.00383% (inactive); in [8] (at 38 µM (top of the series)), 14.9% (inactive). In addition, the Potency result in [1] is “inactive and 31.6 µM (active)”; in test [10], 12.6 µM (active). Also, the outcome in test [9] was inactive.

As to `c1cc(CN2CCCCC2)cc(OCCCNc2nc3ccccc3s2)c1`, the activity change, negative = inhibition in test [17] (at 38 µM (top of the series)) is 6.03% (inactive). The Potency was 15.8 µM (active) and 31.6 µM (active) in test [1]; > 46 µM (inactive) in [18]; > 46 µM (inactive) in [19]. For the same compound, the call in test [9] was inactive. Besides, the Potency result in test [10] is “inactive”.
